Structures are written as SMILES. The panel holds about 83,000 compounds, 20% with a hit somewhere; the sample as a whole holds those more often.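 For each line, cells grew in 96-well plates with the test compound present at a single concentration for 48 hours.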 Unmarked numbers belong to inactive results. The source made the active and inactive calls. How the source made its calls: active means growth percent below 10; inactive means the rest.

The text below walks through data of PubChem BioAssay (NCI).

The subject of one assay is OVCAR-8 ovarian. Description: NCI-60 one-dose screen, 48 h (100 = growth as untreated, 0 = no growth, -100 = all killed). The note with it: 10 µM.
`COc1ccc(-c2cc3c(nn2)-c2ccccc2C3=O)cc1`: the growth is -9.96% (active).

Regarding `CCCCC(=O)c1ccc(OC)cc1`, the growth was 97%.

As to `N=c1c(C(=O)OCc2ccccc2)ncc(CCl)n1O`, the growth was 101%.

On to `CCOC(=O)c1ccc(Nc2sc(C(=O)c3cccc([N+](=O)[O-])c3)c(N)c2C#N)cc1`, for which the growth is 35.7%.

As to `COC(=O)c1ccccc1N(C)C`, the growth is 105%.

Turning to `CC1(C(=O)O)NC(C(=O)O)Cc2c1[nH]c1ccccc21` (stereo unspecified), the growth was 104%.

On to `NCCC(=O)c1ccc(Cl)cc1`, for which the growth is 101%.

For `CC(=O)/C(Cc1ccccc1)=N/O`, the growth is 96.1%.

Take `Cc1cccc(CO)c1`: the growth is 101%.

Turning to `CC1(C)/C(=C\CO)C2CCC1C2` (stereo unspecified), the growth is 114%.

As for `CC1C(=O)c2ccccc2CC1C(=O)O` (stereo unspecified), the growth was 97%.

Regarding `CC12CC3CC1C(C(=O)O2)C3C(=O)O` (stereo unspecified), the growth was 104%.

With `CC(C)CCOC(=O)c1ccccc1`, the growth is 99.4%.

With `O=C1C[C@H](c2ccccc2)[C@H](c2ccccc2)C1`, the growth is 109%.

For the compound `O=c1cc(-c2ccccc2)oc2c1ccc1ccccc12`, the growth is 82.3%.

Turning to `O=C(CCl)N1CCN(C/C=C/c2ccccc2)CC1`, the growth is 80%.

Consider `COC(=O)c1cccnc1`, for which the growth is 92.2%.

In the case of `CC(=O)NCc1cc(C)c(C)cc1C`, the growth is 104%.

Take `C#CCSc1nnnn1-c1ccc(Br)c(C)c1`: the growth was 82.5%.

`C=CCNC(=O)c1ccc(OC)cc1`: the growth was 107%.

Turning to `O=C1Cc2ccccc2C(=O)O1`, the growth was 102%.

Regarding `Cc1ccccc1C1N=C2Oc3ccccc3C=C2C(=O)N1` (stereo unspecified), the growth is 53.3%.

For the compound `C/C(=C\c1cc(Cl)ccc1OCC(=O)O)[N+](=O)[O-]`, the growth was 100%.

With `Cc1cc(Cc2cc(C)c(N)cc2N)c(N)cc1N`, the growth was 89.7%.

With `CC1Cc2ccccc2O1` (stereo unspecified), the growth is 112%.

As to `Cc1cc(C)cc(NCCC#N)c1`, the growth is 126%.

As for `OCC(O)C(O)C(O)C(O)/C=N/O` (stereo unspecified), the growth was 97.6%.

Regarding `O=c1cc(-c2ccccc2)[nH]c(=S)[nH]1`, the growth is 111%.

For `Nc1nc(N)c(N=Nc2ccc(C(=O)O)cc2)c(N)n1`, the growth was 104%.

Regarding `c1ccc(CN2COc3c(ccc4c3OCN(Cc3ccccc3)C4)C2)cc1`, the growth is 23%.

Consider `CCOC(=O)C1=C(Nc2ccc(Br)cc2)C(=O)N(CC)C1`, for which the growth is 95.7%.

For the compound `CC(C)=CC(=O)OC(=O)C=C(C)C`, the growth is 99.7%.

With `O=C(O)C(c1ccccc1)C(O)c1ccccc1` (stereo unspecified), the growth is 99.4%.

Consider `O=C(CN1CCNCC1)N1CCOCC1`, for which the growth is 91.9%.

Regarding `Nc1ccc(N)c([N+](=O)[O-])c1`, the growth was 111%.

Take `CCOC(=O)c1coc(C(=O)OCC)c1C(=O)OCC`: the growth is 118%.

Regarding `COC(=O)/C=C/C(=O)NC(N)=O`, the growth was 99.5%.

As for `O=[N+]([O-])c1ccc(N=Nc2ccccc2)cc1`, the growth was 104%.

In another assay the test system is OVCAR-5 ovarian. The description is as above. To be noted: 10 µM.
In the case of `COc1ccc(-c2cc3c(nn2)-c2ccccc2C3=O)cc1`, the growth was 83.7%.

As for `CCCCC(=O)c1ccc(OC)cc1`, the growth is 90.5%.

As for `N=c1c(C(=O)OCc2ccccc2)ncc(CCl)n1O`, the growth was 103%.

For the compound `CCOC(=O)c1ccc(Nc2sc(C(=O)c3cccc([N+](=O)[O-])c3)c(N)c2C#N)cc1`, the growth is 38.1%.

For the compound `COC(=O)c1ccccc1N(C)C`, the growth is 114%.

Take `CC1(C(=O)O)NC(C(=O)O)Cc2c1[nH]c1ccccc21` (stereo unspecified): the growth is 101%.

Regarding `NCCC(=O)c1ccc(Cl)cc1`, the growth is 118%.

`CC(=O)/C(Cc1ccccc1)=N/O`: the growth is 97.7%.

As to `Cc1cccc(CO)c1`, the growth was 107%.

As to `CC1(C)/C(=C\CO)C2CCC1C2` (stereo unspecified), the growth was 105%.

Turning to `CC1C(=O)c2ccccc2CC1C(=O)O` (stereo unspecified), the growth is 103%.

On to `CC12CC3CC1C(C(=O)O2)C3C(=O)O` (stereo unspecified), for which the growth was 97.8%.

Take `CC(C)CCOC(=O)c1ccccc1`: the growth was 105%.

For `O=C1C[C@H](c2ccccc2)[C@H](c2ccccc2)C1`, the growth is 95.8%.

On to `O=c1cc(-c2ccccc2)oc2c1ccc1ccccc12`, for which the growth was 96%.

Regarding `O=C(CCl)N1CCN(C/C=C/c2ccccc2)CC1`, the growth is 111%.

As to `COC(=O)c1cccnc1`, the growth is 90.3%.

Consider `CC(=O)NCc1cc(C)c(C)cc1C`, for which the growth is 95.5%.

For `C#CCSc1nnnn1-c1ccc(Br)c(C)c1`, the growth was 90%.

Take `C=CCNC(=O)c1ccc(OC)cc1`: the growth was 103%.

With `O=C1Cc2ccccc2C(=O)O1`, the growth is 106%.

For the compound `Cc1ccccc1C1N=C2Oc3ccccc3C=C2C(=O)N1` (stereo unspecified), the growth is 17.3%.

Consider `C/C(=C\c1cc(Cl)ccc1OCC(=O)O)[N+](=O)[O-]`, for which the growth was 106%.

As for `Cc1cc(Cc2cc(C)c(N)cc2N)c(N)cc1N`, the growth was 116%.

In the case of `CC1Cc2ccccc2O1` (stereo unspecified), the growth was 110%.

As to `Cc1cc(C)cc(NCCC#N)c1`, the growth was 112%.

With `OCC(O)C(O)C(O)C(O)/C=N/O` (stereo unspecified), the growth is 109%.

`O=c1cc(-c2ccccc2)[nH]c(=S)[nH]1`: the growth is 98.4%.

As for `Nc1nc(N)c(N=Nc2ccc(C(=O)O)cc2)c(N)n1`, the growth was 101%.

`c1ccc(CN2COc3c(ccc4c3OCN(Cc3ccccc3)C4)C2)cc1`: the growth is 41.8%.

As for `CCOC(=O)C1=C(Nc2ccc(Br)cc2)C(=O)N(CC)C1`, the growth is 91%.

`CC(C)=CC(=O)OC(=O)C=C(C)C`: the growth is 104%.

With `O=C(O)C(c1ccccc1)C(O)c1ccccc1` (stereo unspecified), the growth is 103%.

In the case of `O=C(CN1CCNCC1)N1CCOCC1`, the growth is 109%.

Consider `Nc1ccc(N)c([N+](=O)[O-])c1`, for which the growth is 104%.

`CCOC(=O)c1coc(C(=O)OCC)c1C(=O)OCC`: the growth was 114%.

As for `COC(=O)/C=C/C(=O)NC(N)=O`, the growth was 98.3%.

Regarding `O=[N+]([O-])c1ccc(N=Nc2ccccc2)cc1`, the growth is 97.7%.
